Test [1] has as its target Lysosomal acid glucosylceramidase (Homo sapiens) (UniProt P04062). Put plainly: Glucocerebrosidase-p2 (AID 348; in the data active = potency below about 10 µM; also: potency is read from the fitted curve at half-maximal effect). To be noted: purified GBA, blue fluorogenic substrate, 40 min. The essentials:
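Compounds titrated from 0.6 nM upwards against 0.2 nM enzyme in pH 5.9 citric acid/KH2PO4, taurocholate, tween-20; blue fluorogenic substrate 80 uM, 40 min room temperature, stopped and read Ex 365/Em 440 for AC50.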

The nature of test [2]: AP1 Signaling Pathway (AID 357). Also: % is scaled to controls: 0 for no effect and ±100 for the full control effect. To be noted: ME-180 AP-1-bla reporter, EGF-induced, beta-lactamase ratio, 5 h; at 7.69 µM (top of the series) unless noted. In short, it runs like this: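 Titration-series screen for positive or negative modulators of EC50 EGF-induced signaling in ME-180 cells carrying an AP-1-driven beta-lactamase reporter. After 5 hours at 37 degrees Celsius, CCF4 460nm/530nm emission ratio gave %Activity; AC50 values derived.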

Test [3] concerns the target Cytochrome P450 1A2 (Homo sapiens) (UniProt P05177). In words: p450-cyp1a2 (AID 410; calls by dose curve; also: potency is read from the fitted curve at half-maximal effect;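 as to activity change, negative = inhibition: -100% = full effect of reference inhibitor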). To be noted: recombinant CYP1A2, luciferin-ME demethylation, luminescence; series mostly up to 57 µM. The essentials: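 Inhibition was calculated relative to 57 uM furafylline (full inhibition). The reaction used human CYP1A2 at 20nM with Luciferin-ME at its Km, 100uM, driven by an NADPH-regenerating system for 60 min at room temperature.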

A short description of test [4]: NFAT Signaling Pathway (AID 444).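 Also: carbachol stimulus at about its EC50 of 1 µM final; % is scaled to controls: 0 for no effect and ±100 for the full control effect.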 To be noted: Jurkat NFAT-bla M1, carbachol, beta-lactamase ratio, 5 h; at 7.69 µM (top of the series) unless noted. In short, it runs like this:
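Jurkat cells with NFAT-driven β-lactamase reporter and co-expressed M1 receptor, stimulated with carbachol (final 1 uM, ~EC50), compound titration, 5 h at 37 °C. CCF4 loaded 1 h at RT; 460/530 nm ratio gave %activity and AC50.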

A short description of test [5]: Stat Signaling Pathway (AID 446).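 Also: ME-180 cervical cancer cells given 40 pM IL-6 alongside compound; SIE-controlled beta-lactamase reporter measured as 460/530 nm FRET emission ratio; % is scaled to controls: 0 for no effect and ±100 for the full control effect.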 To be noted: ME-180 (cervical carcinoma) SIE beta-lactamase reporter, IL-6 stimulated, 5 h; at 7.69 µM (top of the series) unless noted. The essentials:
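ME-180 SIE-bla cells; overnight plating; cpd + IL-6 40 pM, 5 h, 37 C; LiveBLAzer 2.5 h RT; 460/530 nm emission ratio. Normalized to 300 pM IL-6 and 125 nM JAK inhibitor controls.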

Test [6] addresses Glucocorticoid receptor (Homo sapiens) (UniProt P04150). Put plainly: GR-EFC Redistribution (AID 451; calls by dose curve; also: potency is read from the fitted curve at half-maximal effect). To be noted: CHO-K1 GR-EFC translocation, beta-gal luminescence, 2 h. In short, it runs like this:
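CHO-K1 cells expressing nuclear EA and GR-ED fragments of b-gal; compounds titrated up to 46 uM final, 2 h at 37 C. GR nuclear translocation read as complemented b-gal luminescence after 1 h RT detection.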

For test [7], the target named is Mitogen-activated protein kinase 10 (Mus musculus) (UniProt Q61831). In words: JNK3 AlphaScreen Assay (AID 530).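 Also: kinase came from lysate of stimulated human HepG2 cells; signal reports phosphorylation of biotinylated GST-cJun 1-79 at Ser73 with 10 µM ATP; % is scaled to controls: 0 for no effect and ±100 for the full control effect.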 To be noted: JNK3 lysate, c-Jun phosphorylation; series mostly up to 57.1 µM. The essentials: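 qHTS format: compounds tested as titrations against IL-1beta/TNF-alpha-activated HepG2 lysate JNK3 with biotin-GST-cJun substrate and 10 uM ATP at room temperature. Loss of anti-phospho-cJun AlphaScreen signal indicates inhibition.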
A general note: Bead proximity is the source of the signal in Alpha formats.

Test [8] has as its target 3',5'-cyclic-AMP phosphodiesterase 4B (Homo sapiens) (UniProt Q07343). Put plainly: qHTS Assay for Inhibitors of PDE-IV (AID 607; active = well fitted activation curve with a large enough effect in the main read-out, with a control signal flat, not every such curve was filed as active; also: % of control where 0% means no effect). To be noted: HEK293 ACTOne CNG channel cells, membrane potential fluorescence; series mostly up to 22.9 µM. In short, it runs like this:
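ACTOne HEK293 cells carry a modified cAMP-gated CNG channel and express endogenous PDE4; plated 1000 cells/well, compounds up to 22.9 uM final. Membrane-potential dye fluorescence (ex 535/em 590) was read; parental cells received 10 uM forskolin + 100 uM RO 20-1724.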

A short description of test [9]: qHTS Assay for Lipid Storage Modulators (AID 1519; calls by dose curve). To be noted: Drosophila S3 cells, BODIPY lipid droplet/cell ratio, laser cytometry, cells loaded with oleic acid; for activity change, negative = inhibition: at 57.5 µM (top of the series). The essentials:
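Cells seeded at 5,000 per well were treated with compounds over a concentration series and loaded with oleic acid (400 uM, as added). Lipid droplet fluorescence (488 nm excitation, 500-530 nm channel) was read by laser-scanning cytometry and normalized to 20 uM Triacsin C.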

Test [10] is described as follows: Primary qHTS for small molecule stabilizers of the endoplasmic reticulum resident proteome: Secreted ER Calcium Modulated Protein (SERCaMP) assay (AID 1508630; active = well fitted inhibition curve with a large enough effect; also: % is scaled to controls: 0 for no effect and ±100 for the full control effect). To be noted: SH-SY5Y GLuc-SERCaMP (Gaussia luciferase released on ER calcium loss) secretion, thapsigargin, luminescence; series mostly up to 38.4 µM. In short, it runs like this: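 GLuc-SERCaMP-expressing SH-SY5Y cells, pretreated 16 h with compound, are challenged with thapsigargin to empty ER calcium stores; after 4 h, coelenterazine is added directly to the medium and luminescence is imaged.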
In general terms: In qHTS, concentration-response curves come from the screen itself.

Setting [11] is: measured here: cell count channel max response.
Setting [12] is: measured here: lipid channel max response.

Each structure is given as a SMILES string. Records with an inconclusive call do not appear. The source made the active and inactive calls. Unless noted, calls follow the shape of the dose curve; as a rule, active = well fitted curve in either direction with a large enough effect (not every such curve was filed as active); inconclusive = small, poorly fitted or top-dose-only effect, or another doubt; inactive = flat fitted curve, though single readings scatter. Some results are limits rather than exact numbers.

Sequence of Lysosomal acid glucosylceramidase (Homo sapiens) (P04062 whole entry, looked up): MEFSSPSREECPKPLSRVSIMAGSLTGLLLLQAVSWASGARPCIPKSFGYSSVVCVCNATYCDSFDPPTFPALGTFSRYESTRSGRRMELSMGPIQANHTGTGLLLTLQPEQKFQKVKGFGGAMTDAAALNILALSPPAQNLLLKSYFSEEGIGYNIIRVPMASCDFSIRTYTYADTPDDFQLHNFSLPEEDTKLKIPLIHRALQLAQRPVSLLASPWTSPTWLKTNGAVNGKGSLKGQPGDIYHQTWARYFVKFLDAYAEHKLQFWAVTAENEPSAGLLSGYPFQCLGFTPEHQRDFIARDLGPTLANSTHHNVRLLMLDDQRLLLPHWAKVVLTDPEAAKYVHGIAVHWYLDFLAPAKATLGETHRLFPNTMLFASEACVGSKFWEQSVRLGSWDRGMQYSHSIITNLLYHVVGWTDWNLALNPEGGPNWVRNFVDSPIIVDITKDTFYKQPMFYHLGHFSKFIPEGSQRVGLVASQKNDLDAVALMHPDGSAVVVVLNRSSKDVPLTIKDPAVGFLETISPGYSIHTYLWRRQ
Sequence of Glucocorticoid receptor (Homo sapiens) (P04150 whole entry, looked up, the tested form may be a part): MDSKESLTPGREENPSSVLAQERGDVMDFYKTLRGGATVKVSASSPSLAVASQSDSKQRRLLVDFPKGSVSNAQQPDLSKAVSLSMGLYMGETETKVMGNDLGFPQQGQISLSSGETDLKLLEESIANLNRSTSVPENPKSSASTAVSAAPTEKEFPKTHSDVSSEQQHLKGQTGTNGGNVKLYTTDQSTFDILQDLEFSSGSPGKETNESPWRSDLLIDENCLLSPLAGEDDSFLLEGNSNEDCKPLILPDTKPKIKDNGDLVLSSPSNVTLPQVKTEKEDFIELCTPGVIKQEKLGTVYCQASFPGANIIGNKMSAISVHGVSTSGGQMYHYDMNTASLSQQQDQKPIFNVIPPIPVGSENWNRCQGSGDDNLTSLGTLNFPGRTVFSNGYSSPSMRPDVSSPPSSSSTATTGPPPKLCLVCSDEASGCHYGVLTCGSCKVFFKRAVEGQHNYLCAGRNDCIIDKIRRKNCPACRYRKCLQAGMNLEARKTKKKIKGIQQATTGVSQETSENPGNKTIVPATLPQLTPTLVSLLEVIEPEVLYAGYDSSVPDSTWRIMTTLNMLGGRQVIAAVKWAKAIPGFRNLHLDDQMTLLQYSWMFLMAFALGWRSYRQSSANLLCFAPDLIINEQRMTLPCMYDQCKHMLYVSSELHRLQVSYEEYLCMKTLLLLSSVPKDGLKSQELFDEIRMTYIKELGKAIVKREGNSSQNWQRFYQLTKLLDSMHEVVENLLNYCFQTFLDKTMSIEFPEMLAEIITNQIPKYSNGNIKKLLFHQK
Sequence of 3',5'-cyclic-AMP phosphodiesterase 4B (Homo sapiens) (Q07343 whole entry, looked up): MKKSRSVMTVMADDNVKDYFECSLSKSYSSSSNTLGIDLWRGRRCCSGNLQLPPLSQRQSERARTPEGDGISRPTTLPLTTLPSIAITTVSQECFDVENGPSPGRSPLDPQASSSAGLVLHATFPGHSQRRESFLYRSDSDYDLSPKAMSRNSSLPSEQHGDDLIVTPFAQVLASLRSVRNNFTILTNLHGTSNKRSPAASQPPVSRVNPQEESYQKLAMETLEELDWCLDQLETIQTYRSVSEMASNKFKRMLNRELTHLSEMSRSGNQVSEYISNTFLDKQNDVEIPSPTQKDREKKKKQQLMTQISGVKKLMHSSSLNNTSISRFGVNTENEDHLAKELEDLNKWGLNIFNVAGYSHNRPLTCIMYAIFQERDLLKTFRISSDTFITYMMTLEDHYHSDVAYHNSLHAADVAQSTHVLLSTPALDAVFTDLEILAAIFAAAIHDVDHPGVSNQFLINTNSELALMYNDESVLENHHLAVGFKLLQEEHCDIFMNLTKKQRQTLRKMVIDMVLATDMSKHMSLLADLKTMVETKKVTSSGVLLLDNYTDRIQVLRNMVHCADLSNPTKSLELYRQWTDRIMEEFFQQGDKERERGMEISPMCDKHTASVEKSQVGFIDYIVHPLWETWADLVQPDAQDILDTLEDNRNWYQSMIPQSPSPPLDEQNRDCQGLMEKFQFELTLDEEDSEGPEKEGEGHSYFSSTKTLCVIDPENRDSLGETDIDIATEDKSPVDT
Sequence of Cytochrome P450 1A2 (Homo sapiens) (P05177 whole entry, looked up): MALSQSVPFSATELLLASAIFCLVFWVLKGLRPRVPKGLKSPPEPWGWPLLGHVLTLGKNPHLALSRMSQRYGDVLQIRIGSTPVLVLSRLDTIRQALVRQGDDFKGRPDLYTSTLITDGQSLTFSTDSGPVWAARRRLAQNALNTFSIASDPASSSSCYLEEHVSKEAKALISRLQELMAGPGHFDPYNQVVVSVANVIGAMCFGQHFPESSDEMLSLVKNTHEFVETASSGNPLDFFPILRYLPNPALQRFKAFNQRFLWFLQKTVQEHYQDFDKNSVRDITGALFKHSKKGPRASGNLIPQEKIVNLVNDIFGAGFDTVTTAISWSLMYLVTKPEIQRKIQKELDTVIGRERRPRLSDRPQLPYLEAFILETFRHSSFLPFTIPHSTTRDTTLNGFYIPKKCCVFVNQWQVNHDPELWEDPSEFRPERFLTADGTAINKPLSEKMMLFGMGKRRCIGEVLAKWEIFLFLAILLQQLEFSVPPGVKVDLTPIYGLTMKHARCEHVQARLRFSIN

Consider `COc1ccc(NC(=O)N2CC[C@@]3(CCCNC3)C2)cc1`, for which the Potency in test [1] is > 11.4 µM (inactive); in test [6], > 46 µM (inactive). The activity change, negative = inhibition in [2] is -15.6% (inactive); in test [4], -5.59% (inactive); in test [9], -2.79% (inactive). The Potency result in test [3], in test [8] and in test [10] was “inactive” each time. Besides, the activity, negative = inhibition in [5] is -0.259% (inactive). Moreover, the result in test [7] was inactive. Also, the max response was -3.47% in test [9] (setting [11]) and -5.51% in [9] (setting [12]).

With `COC(=O)N1CCC2(CC1)CN(C(=O)Nc1ccccc1)C2`, the Potency in test [1] was > 11.4 µM (inactive); in test [6], > 46 µM (inactive). Further, the activity change, negative = inhibition in test [2] was -8.08% (inactive); in test [4] it was 8.68% (inactive); in test [9] it was 5.14% (inactive). Further, the Potency entry in [3], in test [8] and in test [10] was “inactive” in each case. Besides, in test [5], the activity, negative = inhibition is 1.2% (inactive). For the same molecule, the result in test [7] was inactive. For the same molecule, the max response is -14.6% in test [9] (setting [11]) and -8.35% in test [9] (setting [12]).

With `COCC(=O)N1CCC[C@@]2(CCN(c3ncccn3)C2)C1`, the Potency in test [1] was > 11.4 µM (inactive); in [6], > 46 µM (inactive). In addition, the figures for the activity change, negative = inhibition in [2], in [4] and in test [9] were -8.65% (inactive), -4.08% (inactive) and -2.11% (inactive), respectively. The Potency entry in test [3], in test [8] and in test [10] was “inactive” each time. Also, in test [5], the activity, negative = inhibition is -2.01% (inactive). Moreover, the call in test [7] was inactive. Besides, the max response in test [9] (setting [11]) was 19.1%; in test [9] (setting [12]), 20.3%.

As to `Cn1cccc1C(=O)N1CCC2(CCN(C(=O)Nc3cccc(F)c3)CC2)CC1`, the Potency in test [1] was > 11.4 µM (inactive); in test [6], > 46 µM (inactive). Further, the activity change, negative = inhibition in test [2] is -12.6% (inactive); in test [4], 15.8% (inactive); in test [9], 6.54% (inactive). The Potency entry in [3], in test [8] and in [10] was “inactive” throughout. Besides, in [5], the activity, negative = inhibition was -3.96% (inactive). Besides, the molecule was called inactive in test [7]. The results for the max response in [9] (setting [11]) and in test [9] (setting [12]) were 18.2% and 25.2%, respectively.

Turning to `COC(=O)N1CCC2(CCN(C(=O)Nc3ccccc3)CC2)CC1`, the Potency in test [1] is > 11.4 µM (inactive); in test [6] it was > 46 µM (inactive). For the same molecule, the activity change, negative = inhibition is -4.41% (inactive) in [2], 4.8% (inactive) in test [4] and 5.74% (inactive) in [9]. Besides, the Potency result in test [3], in test [8] and in [10] was “inactive” each time. Moreover, in [5], the activity, negative = inhibition was 0.0402% (inactive). In addition, the result in [7] was inactive. In addition, the max response stood at 8.07% in test [9] (setting [11]) and 17.4% in test [9] (setting [12]).

For `COC(=O)N1CCC[C@@]2(CCN(C(=O)Nc3ccccc3)C2)C1`, the Potency in test [1] was > 11.4 µM (inactive); in [3], 12.6 µM (active); in [6] it was > 46 µM (inactive). Moreover, the activity change, negative = inhibition in [2] is -3.51% (inactive); in test [4] it was 8.29% (inactive); in test [9], 3.74% (inactive). In addition, the activity, negative = inhibition in [5] was -0.455% (inactive). For the same molecule, the molecule was called inactive in test [7]. Besides, the Potency result in test [8] and in [10] was “inactive” each time. Also, the max response is -3.53% in test [9] (setting [11]) and 3.51% in test [9] (setting [12]).

For `Cc1noc(C)c1C(=O)N1CCC[C@@]2(CCN(C(=O)NC(C)C)C2)C1`, the Potency is > 11.4 µM (inactive) in test [1] and > 46 µM (inactive) in test [6]. The activity change, negative = inhibition in test [2] was -0.0457% (inactive); in test [4], 7.59% (inactive); in test [9], 3.68% (inactive). The Potency result in [3], in test [8] and in test [10] was “inactive” throughout. The activity, negative = inhibition in test [5] is -12.3% (inactive). In addition, the call in [7] was inactive. The max response in test [9] (setting [11]) turned out to be 13.4%; in [9] (setting [12]), 18.4%.

Values taken from PubChem BioAssay (NCATS).
